Test results: PubChem BioAssay (Tox21)
Inconclusive results are not listed. Active and inactive are the calls of the source. Unless noted, calls come from the whole dose curve; as a rule, active = well fitted curve in the direction sought with a large enough effect in the repeat runs; inconclusive = weak or mixed curves; inactive = no such curve, though single readings can be large; an effect the other way counts as inactive or inconclusive.

How the values were obtained:
[1] = qHTS assay for small molecules that induce genotoxicity in human embryonic kidney cells expressing luciferase-tagged ATAD5 (AID 651632); note: nearly all actives have a fitted effect of over 15% in size
Method in brief: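 Reporter cells (HEK293T) express luciferase-tagged ATAD5, a protein that accumulates after DNA damage. Treat 16 hr at 37C/5% CO2, add Amplite, wait 30 min at RT, and read luminescence.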

[2] = qHTS assay for small molecules that induce genotoxicity in human embryonic kidney cells expressing luciferase-tagged ATAD5 - cell viability (AID 651634; calls by dose curve; note: nearly all actives have a fitted effect of over 25% in size; note: potency is the fitted concentration of half-maximal effect)
Method in brief: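 Seeding of 2,000 HEK293T ATAD5-luciferase cells per well preceded pin-tool compound transfer. Plates sat 15.5 hr at 37C under 5% CO2, then fluorescence was read after 30 min with CellTiter-Fluor.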

[3] = qHTS assay for small molecule disruptors of the mitochondrial membrane potential - cell viability (AID 720634; calls by dose curve;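 note: human HepG2 liver cancer cells; series mostly up to about 83 µM; nearly all actives have a fitted effect of over 20% in size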)
Method in brief: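 Measuring cytotoxicity alongside mitochondrial potential, the screen quantified ATP by luminescence in HepG2 cells after 1 hr compound incubation and a 30 min room-temperature CellTiter-Glo step.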

[4] = qHTS assay to test for compound auto fluorescence at 535 nm (green) in HepG2 cells (AID 720675)
[5] = qHTS assay to test for compound auto fluorescence at 590 nm (red) in HEK293 cells (AID 720679)
Method in brief: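 Intensity at 540nm excitation and 590nm emission is reported as Rose Bengal sodium-equivalent autofluorescence. Measurements followed overnight exposure (37C, 5% CO2) of HEK293 cells, 2,000 per well, to 23 nL compound.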

[6] = qHTS assay to test for compound auto fluorescence at 535 nm (green) in HEK293 cells (AID 720680)
[7] = qHTS assay to test for compound auto fluorescence at 590 nm (red) in HepG2 cell free culture (AID 720684)
Method in brief: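 Steps: dispense MEM/10% FBS medium, no cells; pin compound or DMSO vehicle; read red channel, Ex/Em 540/590 nm. Output given as Rose Bengal sodium equivalents.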

[8] = qHTS assay to test for compound auto fluorescence at 460 nm (blue) in HepG2 cell free culture (AID 720685)
Method in brief: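 Compound (23 nL) or DMSO pinned into cell-free MEM with 10% FBS; blue fluorescence read at 405/460 nm excitation/emission, expressed as auto-fluorescence equivalency to triamterene.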

[9] = qHTS assay to test for compound auto fluorescence at 535 nm (green) in HepG2 cell free culture (AID 720686)
[10] = qHTS assay to identify small molecule antagonists of the androgen receptor (AR) signaling pathway using the MDA cell line - cell viability counter screen (AID 743041; note: nearly all actives have a fitted effect of over 45% in size)
Method in brief: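 Cells were plated at 3,000 per well and left 5 h. Compounds in DMSO were then pinned in, followed by R1881. After 16 h at 37C, CellTiter-Fluor fluorescence gave viability.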

[11] = qHTS assay to identify small molecule antagonists of the thyroid receptor (TR) signaling pathway - cell viability counter screen (AID 743064); note: nearly all actives have a fitted effect of over 50% in size; note: potency is the fitted concentration of half-maximal effect
Method in brief: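 Same-well viability check: GH3.TRE-Luc cells stimulated with 1 nM T3 alongside test compound for 23.5 h, followed by CellTiter-Fluor fluorescence.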

[12] = qHTS assay to identify small molecule antagonists of the thyroid receptor (TR) signaling pathway (AID 743065); note: nearly all actives have a fitted effect of over 55% in size; note: potency is the fitted concentration of half-maximal effect
Method in brief: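 Antagonism measured as loss of luciferase signal in GH3 cells stably carrying a TRE-luciferase reporter, co-treated with compound and T3 (1 nM final) for 23.5 h at 37 C. Viability was read in the same well by CellTiter-Fluor.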

[13] = test system: thyroid hormone receptor (rat, GH3 cells); assay: qHTS assay to identify small molecule agonists of the thyroid receptor (TR) signaling pathway (AID 743066; calls by dose curve)
[14] = qHTS assay to identify small molecule antagonists of the estrogen receptor alpha (ER-alpha) signaling pathway - cell viability counter screen (AID 743074; calls by dose curve;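 note: HEK293 cells carrying ER-alpha-UAS-bla reporter stimulated with 17beta-estradiol; nearly all actives have a fitted effect of over 45% in size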; note: potency is the fitted concentration of half-maximal effect)
[15] = qHTS assay to identify small molecule antagonists of the estrogen receptor alpha (ER-alpha) signaling pathway using the BG1 cell line - cell viability counter screen (AID 743081);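 note: compound given together with 17beta-estradiol as the ER stimulus; nearly all actives have a fitted effect of over 45% in size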; note: potency is the fitted concentration of half-maximal effect
Aromatase (Homo sapiens) = Aromatase (Homo sapiens) (UniProt P11511); assay: qHTS assay to identify aromatase inhibitors (AID 743083); note: series mostly up to about 70 µM; nearly all actives have a fitted effect of over 55% in size
Sequence of Aromatase (Homo sapiens) (P11511 whole entry, looked up): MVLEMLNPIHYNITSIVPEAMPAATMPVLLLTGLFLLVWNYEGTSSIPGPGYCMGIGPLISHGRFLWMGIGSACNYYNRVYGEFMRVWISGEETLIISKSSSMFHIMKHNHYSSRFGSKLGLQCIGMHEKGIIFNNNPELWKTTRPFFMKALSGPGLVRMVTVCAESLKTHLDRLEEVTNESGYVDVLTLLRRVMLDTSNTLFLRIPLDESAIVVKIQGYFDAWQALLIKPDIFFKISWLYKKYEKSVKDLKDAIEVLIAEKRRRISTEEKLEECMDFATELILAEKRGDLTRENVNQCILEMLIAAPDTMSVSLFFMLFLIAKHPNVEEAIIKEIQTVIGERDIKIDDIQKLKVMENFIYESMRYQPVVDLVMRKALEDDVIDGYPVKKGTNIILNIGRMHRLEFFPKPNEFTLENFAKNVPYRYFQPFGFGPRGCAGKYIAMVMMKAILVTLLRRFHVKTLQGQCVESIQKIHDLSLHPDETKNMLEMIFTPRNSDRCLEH

[16] = qHTS assay to identify aromatase inhibitors - cell viability counter screen (AID 743084);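 note: cells stimulated with testosterone during compound exposure; nearly all actives have a fitted effect of over 55% in size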
[17] = qHTS assay to identify small molecule that activate the aryl hydrocarbon receptor (AhR) signaling pathway - cell viability counter screen (AID 743086);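 note: HepG2 liver cells carrying the AhR DRE luciferase reporter; series mostly up to about 70 µM; nearly all actives have a fitted effect of over 45% in size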
Method in brief: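 Cytotoxicity counter screen: CellTiter-Fluor signal (30 min, 37 C) in 4000 HepG2 cells/well carrying the DRE-luciferase reporter, following 24 h compound exposure at 37 C.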

[18] = qHTS assay to identify small molecule phospholipidosis (PLD) inducers (AID 1259344; active = well fitted curve in the direction sought with a large enough effect; an effect the other way counts as inactive or inconclusive)
Method in brief: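 Phospholipidosis is scored by imaging LipidTOX-stained pits in HepG2 cells exposed to compound for 24 h at 37 C; pit counts and integrated intensities per well and per cell serve as outputs.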

[19] = qHTS assay to identify small molecule antagonists of the glucocorticoid receptor (GR) signaling pathway - cell viability counter screen (AID 720693); note: nearly all actives have a fitted effect of over 55% in size; note: potency is the fitted concentration of half-maximal effect

Measured: Potency

CC(C)CCC(=O)O[C@H]1CC[C@H]2[C@@H]3CCC4=CC(=O)CC[C@]4(C)[C@H]3CC[C@]12C
active: [11] 33.5 µM | [12] 29.8 µM
not listed: [19]
inactive: all other assays above

Cc1ccccc1-n1c(CF)nc2ccc(N)cc2c1=O
inactive: all assays above

C[N+]1(C)CCCCC1COC(=O)C(O)(c1ccccc1)c1ccccc1 (stereo not drawn)
not listed: [11] | [12] | [13]
inactive: all other assays above

CCCCC[C@@H](O)C1C(=O)OC(C)[C@H](O)/C=C/C=C/C=C/C=C/C=C(\C)C(O)C(O)C(O)C[C@H](O)C[C@H](O)C[C@H](O)C[C@H](O)C[C@@H]1O (stereo partly drawn)
inactive: all assays above

CN=C1CN(O)C(c2ccccc2)=c2cc(Cl)ccc2=N1
inactive: all assays above

CCCC(C)C1(CC)C(=O)NC(=O)NC1=O (stereo not drawn)
inactive: all assays above

CC(=O)O[C@H]1C[C@H](O[C@H]2[C@@H](O)C[C@H](O[C@H]3[C@@H](O)C[C@H](OC4CC[C@@]5(C)[C@H](CC[C@@H]6[C@@H]5CC[C@]5(C)[C@@H](C7=CC(=O)OC7)CC[C@]65O)C4)O[C@@H]3C)O[C@@H]2C)O[C@H](C)[C@H]1O[C@@H]1O[C@H](CO)[C@@H](O)[C@H](O)[C@H]1O (stereo partly drawn)
active: [2] 0.298 µM | [19] 0.756 µM | [14] 0.0674 µM
not listed: [10]
inactive: all other assays above

CNC(=O)Oc1ccccc1C(=O)Nc1ccccc1
not listed: [3] | [12]
inactive: all other assays above

CC(=O)O[C@H]1CC[C@H]2[C@@H]3CCC4=CC(=O)CCC4=C3C=C[C@]12C
not listed: [14] | [19]
inactive: all other assays above

CCC(=O)O[C@]1(c2ccccc2)CCN(C)C[C@H]1C
not listed: [11]
inactive: all other assays above

CCCCCCC(=O)O[C@H]1CC[C@H]2[C@@H]3CC[C@H]4CC(=O)C=C(C)[C@]4(C)[C@H]3CC[C@]12C
not listed: [14]
inactive: all other assays above

O=[N+]([O-])c1cc(I)c(O)c(I)c1
active: [2] 23.7 µM | [11] 26.6 µM | [12] 21.1 µM | [15] 10.6 µM
not listed: [3] | [13] | [14] | [19]
inactive: all other assays above

C=CCN1CC[C@]23c4c5ccc(O)c4O[C@H]2[C@@H](O)C=C[C@H]3[C@H]1C5
inactive: all assays above

C[N+]1([O-])[C@@H]2CC[C@H]1CC(OC(=O)C(CO)c1ccccc1)C2 (stereo partly drawn)
not listed: [12] | [13]
inactive: all other assays above
